# Activity calls are given as the source filed them. Unless noted, no rule for the calls is given here.
# Tests used:
# [1] = tested on: Wnt5a (protein binding on small-molecule microarray); assay: Wnt5a binders on small-molecule microarray, primary screen, biophysical, 635/667 nm fluorescence (AID 1142); conditions: 635 nm fluorescence, higher = more signal;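 also: fluorescence read at 667 nm with signal to noise per printed feature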
# [2] = cell viability in Huh7 cells, primary screen, cytotoxicity control for HCV replication inhibitor project, CellTiter-Glo luminescence, basal, 48 h (AID 1143); conditions: Huh7 HCV replicon, higher = more signal, called active from +8 up or from −8 down;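 also: Huh7 hepatoma cells carrying a hepatitis C replication reporter with no stimulus; test concentration not given here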
# [3] = P. aeruginosa biofilm formation inhibitors, primary screen, PAO1 strain, BacTiter-Glo luminescence, LB-PBS (AID 1144); conditions: 12 h, higher = more signal
# [4] = CREB reporter modulators without forskolin, primary screen, cell-based, PC12, CRE-LacZ reporter, unstimulated (AID 1145); conditions: no forskolin, luminescence, 4.5 h, higher = more signal, called active from +8 up or from −8 down
# [5] = CREB reporter modulators under forskolin, primary screen, cell-based, PC12, CRE-LacZ reporter, forskolin-stimulated (AID 1146); conditions: luminescence, 4.5 h, higher = more signal, called active from +8 up or from −8 down;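 also: PC12 cells with 6xCRE LacZ reporter stimulated by forskolin 10 µM; beta-galactosidase reporter signal reflecting CREB driven transcription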
# [6] = biological target: Streptavidin (Streptomyces avidinii) (UniProt P22629); assay: streptavidin binders on small-molecule microarray, primary screen, artefact control for SMM compound annotation, biophysical, 635/667 nm fluorescence (AID 1147); conditions: streptavidin binding, higher = more signal;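 also: signal reflects streptavidin binding to arrayed compounds as a control protein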
# Streptavidin (Streptomyces avidinii), sequence (P22629 whole entry, looked up): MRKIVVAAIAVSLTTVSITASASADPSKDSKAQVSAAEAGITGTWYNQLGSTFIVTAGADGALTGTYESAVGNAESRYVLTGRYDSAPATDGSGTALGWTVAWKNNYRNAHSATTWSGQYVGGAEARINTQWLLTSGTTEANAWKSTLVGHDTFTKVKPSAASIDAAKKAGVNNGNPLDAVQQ
# [7] = small-molecule binders of probe aInhba, primary screen, biochemical, small-molecule microarray, 635/667 nm fluorescence (AID 1148); conditions: higher = more signal;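 also: score merges 667nm spot fluorescence with signal-to-noise for antibody binding to printed compounds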
# [8] = biological target: Torsin-1A (Homo sapiens) (UniProt O14656); assay: torsin A binders from cell lysate, primary screen, small-molecule microarray, wild-type, 635/667 nm (AID 1149); conditions: COS7 hTOR1A-WT lysate, 635 nm fluorescence, higher = more signal
# Torsin-1A (Homo sapiens), sequence (O14656 whole entry, looked up): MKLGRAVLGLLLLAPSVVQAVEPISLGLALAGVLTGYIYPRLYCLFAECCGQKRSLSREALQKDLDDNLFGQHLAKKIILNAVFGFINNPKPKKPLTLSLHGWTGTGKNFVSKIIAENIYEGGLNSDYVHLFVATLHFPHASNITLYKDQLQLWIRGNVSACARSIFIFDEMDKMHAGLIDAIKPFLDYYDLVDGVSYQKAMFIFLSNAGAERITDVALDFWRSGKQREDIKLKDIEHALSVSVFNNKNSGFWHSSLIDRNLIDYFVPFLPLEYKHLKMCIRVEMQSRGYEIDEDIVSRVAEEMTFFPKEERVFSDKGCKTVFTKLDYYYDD
# [9] = biological target: Torsin-1A (Homo sapiens) (UniProt O14656); assay: small-molecule binders of mutant TOR1A in lysate, primary screen, cell lysate, small-molecule microarray, COS7 lysate, 635/667 nm fluorescence (AID 1150); conditions: COS7 hTOR1A mutant lysate, 635 nm fluorescence, higher = more signal;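 also: score pools 667 nm emission and signal to noise measuring lysate protein binding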
# [10] = tested on: Sonic hedgehog protein (Shh); assay: small-molecule binders of Shh protein, primary screen, biochemical, small-molecule microarray, 635/667 nm fluorescence (AID 1151); conditions: small-molecule microarray binding, 635 nm fluorescence; higher = more signal;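 also: Shh protein binding to compounds spotted on small-molecule microarray slides; score combines spot fluorescence intensity with signal-to-noise across triplicate slides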
# [11] = E. coli DRC41 culture turbidity changes, primary screen, E. coli filamentation inducer project, strain DRC41, OD650, 48 h (AID 1152);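 also: E. coli MC1000 strain DRC41 lacking acrAB efflux pump and sulA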; conditions: E. coli DRC41 (acrAB sulA), higher = more signal, called active from +8 up or from −8 down
# [12] = small-molecule binders of probe aLefty1, primary screen, biochemical, small-molecule microarray, 635/667 nm fluorescence (AID 1153); conditions: higher = more signal;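 also: score merges spot fluorescence with signal-to-noise ratio from the scanned slide images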
# [13] = PSAC antagonists in infected red cells, primary screen, cell-based, P. falciparum Indochina, OD700, 1 h (AID 1154); conditions: P. falciparum Indochina infected RBC osmotic lysis, higher = more signal, called active from +8 up or from −8 down
# [14] = PSAC antagonists in infected red cells, primary screen, cell-based, P. falciparum Indochina, OD700, 2 h (AID 1155);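 also: lysis reports solute entry through the parasite surface anion channel PSAC; channel blockers reduce lysis of infected cells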; conditions: P. falciparum Indochina infected erythrocytes, osmotic lysis OD700; higher = more signal, called active from +8 up or from −8 down
# [15] = osmotic lysis modulators in infected erythrocytes, primary screen, PSAC antagonist project, cell-based, P. falciparum Indochina, OD700, 3 h (AID 1156); conditions: higher = more signal, called active from +8 up or from −8 down
# [16] = PSAC antagonists in infected red cells, primary screen, cell-based, P. falciparum Indochina, OD700, 18 h (AID 1157); conditions: P. falciparum Indochina infected erythrocytes, osmotic lysis OD700, 18 h; higher = more signal, called active from +8 up or from −8 down
# [17] = modulators of S6 phosphorylation in cells, primary screen, cell-based, A549, cytoblot, luminescence, serum-stimulated (AID 1158); conditions: A549 phospho-S6 cytoblot, 5 h, higher = more signal;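 also: serum-stimulated A549 lung adenocarcinoma cells; signal is phosphorylated S6 detected by cytoblot immunostaining with HRP secondary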
# [18] = biological target: NADPH oxidase 2 (Homo sapiens) (UniProt P04839); assay: NOX2-dependent H2O2 signal modulators, primary screen, NOX inhibitor project, cell-based, HEK293-NOX2, PMA-stimulated, Amplex Red fluorescence (AID 1159); conditions: 45 min, higher = more signal, called active from +8 up or from −8 down; also: test concentration not given here
# NADPH oxidase 2 (Homo sapiens), sequence (P04839 whole entry, looked up): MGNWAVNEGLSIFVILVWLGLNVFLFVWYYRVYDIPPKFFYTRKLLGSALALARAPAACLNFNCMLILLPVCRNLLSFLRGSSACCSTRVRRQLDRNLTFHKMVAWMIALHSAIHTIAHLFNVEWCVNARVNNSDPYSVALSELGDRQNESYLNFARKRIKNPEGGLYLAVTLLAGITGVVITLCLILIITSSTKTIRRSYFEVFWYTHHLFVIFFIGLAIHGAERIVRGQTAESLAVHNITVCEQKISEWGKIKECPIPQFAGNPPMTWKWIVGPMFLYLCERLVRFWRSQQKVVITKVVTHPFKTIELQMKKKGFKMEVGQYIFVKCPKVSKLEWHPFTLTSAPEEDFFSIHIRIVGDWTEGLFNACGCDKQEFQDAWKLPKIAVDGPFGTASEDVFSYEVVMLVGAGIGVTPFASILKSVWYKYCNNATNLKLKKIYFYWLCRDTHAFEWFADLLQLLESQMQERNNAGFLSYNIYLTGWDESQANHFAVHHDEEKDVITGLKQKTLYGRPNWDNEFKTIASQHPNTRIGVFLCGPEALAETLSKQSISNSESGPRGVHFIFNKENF
# [19] = biological target: NADPH oxidase 4 (Homo sapiens) (UniProt Q9NPH5); assay: NOX4-dependent H2O2 signal modulators, primary screen, NOX inhibitor project, cell-based, HEK293-NOX4, tetracycline-induced, Amplex Red fluorescence (AID 1160); conditions: 45 min, higher = more signal, called active from +8 up or from −8 down
# NADPH oxidase 4 (Homo sapiens), sequence (Q9NPH5 whole entry, looked up): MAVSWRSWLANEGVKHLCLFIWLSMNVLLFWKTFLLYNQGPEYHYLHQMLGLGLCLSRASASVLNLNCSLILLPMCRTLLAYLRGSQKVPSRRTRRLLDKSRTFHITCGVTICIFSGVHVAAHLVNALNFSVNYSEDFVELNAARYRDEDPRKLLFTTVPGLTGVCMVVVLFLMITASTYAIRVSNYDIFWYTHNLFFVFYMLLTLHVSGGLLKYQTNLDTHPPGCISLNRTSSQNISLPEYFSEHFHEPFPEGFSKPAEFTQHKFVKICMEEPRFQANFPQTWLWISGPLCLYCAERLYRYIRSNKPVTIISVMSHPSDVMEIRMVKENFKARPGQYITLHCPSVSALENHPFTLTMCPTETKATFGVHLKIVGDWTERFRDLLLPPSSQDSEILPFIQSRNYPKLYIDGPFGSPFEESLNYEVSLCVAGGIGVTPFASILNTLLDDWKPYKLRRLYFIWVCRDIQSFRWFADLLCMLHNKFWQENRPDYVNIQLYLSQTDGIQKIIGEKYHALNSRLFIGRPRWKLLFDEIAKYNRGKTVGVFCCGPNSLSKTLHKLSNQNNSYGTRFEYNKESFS
# [20] = biological target: NADPH oxidase 5 (Homo sapiens) (UniProt Q96PH1); assay: NOX5-dependent H2O2 signal modulators, primary screen, NOX inhibitor project, cell-based, HEK293-NOX5, Amplex Red fluorescence (AID 1161); conditions: HEK293-NOX5, ionomycin, 45 min, higher = more signal
# NADPH oxidase 5 (Homo sapiens), sequence (Q96PH1 whole entry, looked up): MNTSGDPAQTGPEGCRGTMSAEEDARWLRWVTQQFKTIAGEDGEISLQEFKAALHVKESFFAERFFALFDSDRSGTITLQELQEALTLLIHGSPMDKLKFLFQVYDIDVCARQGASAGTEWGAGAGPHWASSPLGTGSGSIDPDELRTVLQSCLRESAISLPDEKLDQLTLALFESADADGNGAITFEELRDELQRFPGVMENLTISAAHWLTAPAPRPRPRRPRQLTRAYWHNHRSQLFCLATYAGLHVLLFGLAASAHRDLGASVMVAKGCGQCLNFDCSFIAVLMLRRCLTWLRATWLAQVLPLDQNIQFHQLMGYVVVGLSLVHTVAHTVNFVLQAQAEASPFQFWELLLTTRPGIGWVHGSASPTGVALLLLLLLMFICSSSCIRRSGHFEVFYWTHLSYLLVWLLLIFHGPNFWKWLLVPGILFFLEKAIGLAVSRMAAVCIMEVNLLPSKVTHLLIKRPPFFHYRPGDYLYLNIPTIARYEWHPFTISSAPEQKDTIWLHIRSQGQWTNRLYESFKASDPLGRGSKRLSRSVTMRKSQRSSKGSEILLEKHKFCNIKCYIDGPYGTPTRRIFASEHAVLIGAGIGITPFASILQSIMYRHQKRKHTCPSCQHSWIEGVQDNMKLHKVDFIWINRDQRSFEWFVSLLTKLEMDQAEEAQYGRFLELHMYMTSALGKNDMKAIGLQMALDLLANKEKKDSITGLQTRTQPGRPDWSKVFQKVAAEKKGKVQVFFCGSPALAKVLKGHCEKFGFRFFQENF
SMILES,composite z-score [1],z-score [2],z-score [3],z-score [4],z-score [5],composite z-score [6],composite z-score [7],composite z-score [8],composite z-score [9],composite z-score [10],z-score [11],composite z-score [12],z-score [13],z-score [14],z-score [15],z-score [16],z-score [17],z-score [18],z-score [19],z-score [20]
Cc1ccc(F)cc1S(=O)(=O)N[C@H]1CCN(Cc2ccc(OC(C)C)cc2)C1,-0.223,-3.11 (inactive),0.434 (inactive),1.4 (inactive),-0.592 (inactive),-0.48,-0.0963,0.149,-0.0115,1.75,-4.19 (inactive),-0.241,2.31 (inactive),0.709 (inactive),0.183 (inactive),0.526 (inactive),-0.227,-1.11 (inactive),-0.777 (inactive),-2.37
COCCOC(=O)N1C(=O)[C@@]2(c3ccccc31)[C@H](C(=O)N1CCN(c3ncccn3)CC1)[C@H]1C(=O)O[C@H](c3ccccc3)[C@H](c3ccccc3)N1[C@@H]2c1ccccc1OCCO,0.404,-4.29 (inactive),-1.51 (inactive),-2.11 (inactive),-0.885 (inactive),0.631,-0.0323,0.545,0.0291,1.53,2.86 (inactive),0.867,10 (active),1.18 (inactive),-0.427 (inactive),0.0951 (inactive),1.89,0.89 (inactive),1.09 (inactive),0.791
O=C(NCc1ccccc1)[C@@H]1c2ccccc2C(=O)N(Cc2ccc(OC(F)(F)F)cc2)[C@H]1c1ccc(CO)cc1,-0.134,-0.495 (inactive),0.0274 (inactive),0.208 (inactive),0.129 (inactive),-0.756,0.0102,0.521,0.162,-0.493,0.39 (inactive),0.656,3.9 (inactive),0.566 (inactive),1.56 (inactive),0.158 (inactive),0.503,-3.06 (inactive),0.263 (inactive),0.401
CC(C)C[C@H]1NC(=O)C([C@@H](C)OCc2ccccc2)NC(=O)[C@@]23C(=O)N[C@@H](Cc4ccccc4)C2[C@H](C)[C@@]2(C)O[C@H]2C3/C=C/C/C=C\CNC1=O (stereo not given in full),0.0872,-1.63 (inactive),0.727 (inactive),0.839 (inactive),-0.566 (inactive),0.0874,0.242,-0.125,0.519,1.62,-0.629 (inactive),0.0361,1.44 (inactive),-0.387 (inactive),-0.0195 (inactive),0.0591 (inactive),0.298,0.569 (inactive),0.742 (inactive),-2.51
CC(C)[Si](C#CCCc1ccccc1)(O[C@H](c1ccccc1)c1cn(Cc2ccccc2)nn1)C(C)C,0.21,-1.12 (inactive),-0.778 (inactive),-0.0989 (inactive),-0.105 (inactive),1.61,-0.179,0.5,0.484,0.814,1.09 (inactive),0.188,1.36 (inactive),0.308 (inactive),-0.329 (inactive),0.53 (inactive),0.534,-0.967 (inactive),-0.899 (inactive),-3.17
CC1CC/C=C\[C@H]2OC34C=CCN(CCN5CCOCC5)C(=O)[C@H]3N(CCCO)C(=O)[C@@H]4C2C(=O)O1 (stereo not given in full),-0.239,0.0123 (inactive),1.13 (inactive),-0.887 (inactive),-0.0703 (inactive),-0.601,-0.154,-0.0243,0.0876,0.624,-0.576 (inactive),-0.0518,0.811 (inactive),0.354 (inactive),-0.513 (inactive),0.136 (inactive),1.38,0.638 (inactive),-1.71 (inactive),0.947
O=C(NCCN1CCOCC1)[C@@H]1c2ccccc2C(=O)N(Cc2ccc(OC(F)(F)F)cc2)[C@H]1c1ccc(CO)cc1,0.0235,-0.281 (inactive),-0.0358 (inactive),0.558 (inactive),0.338 (inactive),-0.119,-0.0762,-0.282,0.459,-0.0784,-0.288 (inactive),-0.222,1.09 (inactive),0.655 (inactive),1.74 (inactive),-0.161 (inactive),-0.219,0.134 (inactive),0.891 (inactive),2.07
CN(C)C(=O)[C@@]1(Cc2ccccc2CN=[N+]=[N-])COC(c2ccc(OCCCO)cc2)=N1,0.0037,-3.16 (inactive),-0.632 (inactive),-1.34 (inactive),-1.65 (inactive),-0.0988,-0.0288,-0.184,0.715,-1.22,2.37 (inactive),0.236,25.9 (active),11.1 (active),4.63 (inactive),1.67 (inactive),0.0188,-4.96 (inactive),-1.37 (inactive),-3.41
